AmpC inh no detg – blocks E. coli AmpC beta-lactamase in detergent-free assay; Potency, µM (top dose mostly 57.1 µM), inactives show top-dose activity change, negative = inhibition, actives largely listed as inhibitors; AmpC nitrocefin hydrolysis, absorbance 480 nm, 0.0001% Triton; 330,000 compounds, 0.52% hits; P00811; AID 485341;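 also: plate controls were no compound for no effect and no enzyme for full effect; nearly all actives have a fitted effect of over 20% in size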
Target sequence (P00811 whole entry, looked up): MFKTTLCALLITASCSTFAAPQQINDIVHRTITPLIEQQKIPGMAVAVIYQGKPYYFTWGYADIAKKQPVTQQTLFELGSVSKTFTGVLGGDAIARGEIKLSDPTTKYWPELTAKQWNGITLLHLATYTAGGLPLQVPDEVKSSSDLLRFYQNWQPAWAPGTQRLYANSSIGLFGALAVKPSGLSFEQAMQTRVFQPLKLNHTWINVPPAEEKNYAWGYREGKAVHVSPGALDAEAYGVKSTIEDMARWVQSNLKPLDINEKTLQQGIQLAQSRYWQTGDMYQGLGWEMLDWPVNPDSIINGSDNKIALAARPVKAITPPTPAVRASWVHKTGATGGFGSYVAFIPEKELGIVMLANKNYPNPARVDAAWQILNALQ
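AmpC (5.3 nM in the dispensed reagent) in 20 mM phosphate pH 7.0 with 0.01% (detergent screen) or 0.0001% Triton X-100 was preincubated with compounds for 15 min at room temperature. Nitrocefin was then added from an 800 uM solution, and hydrolysis was followed at 480 nm.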
RE007 growth inh – less growth of the S. pombe RE007 Vpr strain | 360,000 compounds, 0.21% hits | Potency, µM (doses to about 92.2 µM), for the others: top-dose activity change, negative = less growth, actives largely listed as inhibitors | S. pombe RE007 Vpr strain, BacTiter-Glo ATP luminescence, 24 h | AID 651644; active = well fitted falling curve with a large enough effect; inconclusive = small, poorly fitted or top-dose-only effect; inactive = no such curve, though single readings can be large or run the other way; also: nearly all actives have a fitted effect of over 50% in size
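Fission yeast strain RE007, carrying one chromosomally integrated HIV-1 vpr copy, was seeded at OD 0.01 in PMG+AL medium with 23 nL pinned compound. After 24 h at 30 °C and 99% humidity, viability was read by BacTiter-Glo luminescence.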
AmpC detergent – blocks E. coli AmpC beta-lactamase in detergent assay. 370,000 compounds, 0.041% hits. AmpC hydrolysis of nitrocefin, absorbance 480 nm, 0.01% Triton. Potency, µM (titrated, usually from 114 µM), for inactives: at the top dose activity change, negative = inhibition, actives largely listed as inhibitors. P00811;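 also: 0% = no-compound wells and -100% = no-enzyme wells; nearly all actives have a fitted effect of over 25% in size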
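AmpC (5.3 nM in the dispensed reagent) in 20 mM phosphate pH 7.0 with 0.01% (detergent screen) or 0.0001% Triton X-100 was preincubated with compounds for 15 min at room temperature. Nitrocefin was then added from an 800 uM solution, and hydrolysis was followed at 480 nm.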
AMA1-RON2 inh – AMA1-RON2 (P. falciparum) interaction inhibition | AlphaScreen AMA1-biotinylated RON2 peptide binding | Potency, µM (highest dose often 58.2 µM), without a hit: top-dose activity change, negative = inhibition, most hits filed as inhibitors | 360,000 compounds, 0.2% hits;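 also: 0% = vehicle wells and -100% = peptide control; nearly all actives have a fitted effect of over 45% in size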
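AMA1 (3D7) with his tag at 25 nM final met compounds first, then biotinylated RON2 peptide at 25 nM; detection used donor plus acceptor beads, 10 µg/mL apiece, read by AlphaScreen after 30 min at room temperature.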
Active calls of the source: *; ? = inconclusive; · = not tested or not shown. Only some compounds are listed: those with a hit (about 0.79% of all), similar ones and a draw of the others. Unless noted, calls follow the shape of the dose curve; as a rule, active = well fitted curve in the direction sought with a large enough effect; inconclusive = small, poorly fitted or top-dose-only effect, or another doubt; inactive = no such curve, though single readings can be large; an effect the other way counts as inactive or inconclusive. Unless noted, % is scaled to controls: 0 for no effect and ±100 for the full control effect; potency is read from the fitted curve at half-maximal effect.

SMILES	AmpC inh no detg	RE007 growth inh	AmpC detergent	AMA1-RON2 inh
CCN1CCCc2cc(CN(CCN3CCOCC3)C(=O)Nc3ccc(C)c(C)c3)ccc21	141%	-6%	?	11µM*
COC(=O)C1=C(C(=O)OC)C2OC1c1cc3ccccc3cc12	·	35µM*	·	4%
Clc1ccc(CCNC(c2nnc(-c3ccccc3)o2)c2ccccc2Cl)cc1 (configuration not stated)	·	·	13%	·
CCOc1cc(CNC(=O)c2ccc3c(c2)nc2n3CCCCC2)ccc1OC	·	·	1%	·
O=C(c1ccc2c(c1)OCCO2)N(Cc1cccnc1)c1nc2c(Cl)cccc2s1	·	·	-8%	·
CC(NS(=O)(=O)c1ccc(Br)cc1)C(c1cccs1)N1CCN(C)CC1 (configuration not stated)	45µM*	-24%	?	-16%
CC1(C)CC2CC(C)(CN2Cc2c(O)ccc3ccccc23)C1 (configuration not stated)	11µM*	-16%	-2%	7%
CCCOc1ccc(C(=O)Nc2ccc3oc(-c4ccc(N(C)C)cc4)nc3c2)cc1	·	·	-4%	·
Cc1c(Cl)cccc1-n1ncc(C(=O)N2CCc3ccccc3C2)c1C1CCN(C(=O)OC(C)(C)C)CC1	·	·	20%	·
N#CCC(=O)Nc1ncc(Cc2ccccc2Cl)s1	18µM*	8%	-8%	107%
CCn1nc(C)c2c(-c3ccccc3)cc(=O)n(C(C)C(=O)NCc3cccc(OC)c3)c21 (configuration not stated)	·	·	19%	·
O=C1C(=C(c2ccccc2)c2ccccc2)Nc2ccccc21	-24%	-18%	0%	25µM*
CCOc1ccc2nc(N3CCCC(C(=O)NCCc4ccc(OC)cc4OC)C3)sc2c1 (configuration not stated)	·	·	17%	·
Cc1ccc2nc(NC(=O)Cn3cc4c(n3)CCCCC4)sc2c1	2.8µM*	2%	?	22%
Cc1[nH]c2ccccc2c1CCO	?	-10%	-2%	1%
CSc1nc(O)c(N=Nc2ccc(F)cc2F)c(=O)[nH]1	-22%	25µM*	3%	3%
Cc1cc(C)nc(N/N=C/c2ccccc2OCc2ccccc2)n1	-49%	-11%	-5%	38%
O=C(Cc1cccc2ccccc12)N/N=C/c1ccc(OC(=O)/C=C/c2ccco2)cc1	35µM*	6%	?	30%
CC1(C(=O)NC2CCCCC2)CCC(=O)N1Cc1cccnc1 (configuration not stated)	-4%	2%	?	-1%
CN(C)c1ccc(N2C(=O)CC(Sc3ccccc3C(=O)O)C2=O)cc1 (configuration not stated)	-30%	6.3µM*	?	-9%
CN=c1sc2c(n1C)C(=O)c1ccccc1C2=O	·	10µM*	·	-19%
Cc1ccc(NC(=O)NNC(=O)c2cc3ccccc3cc2O)cc1	10µM*	-8%	-1%	67%
CCN(CC)CCC(c1ccc(N(C)C)cc1)c1c(OC)cc(OC)c2c(-c3ccccc3)cc(=O)oc12 (configuration not stated)	187%	14%	2%	18µM*
Cc1ccc(-c2cc(-c3ccc4c(c3)NC(=O)CO4)nc3c2COc2ccc(C)cc2-3)cc1	·	·	2%	·
Cc1cc(C)cc(Oc2nc3c(C)cccn3c(=O)c2/C=C(\C#N)c2nc3ccccc3s2)c1	·	·	1%	·
SMILES	AmpC inh no detg	RE007 growth inh	AmpC detergent	AMA1-RON2 inh
O=C1c2cccc(Cl)c2C(=O)c2c1cccc2N1CCCC1	·	-35%	·	6.3µM*
O=c1[nH]c2ccc(Br)cc2c(-c2ccccc2)c1N1CCOCC1	1µM*	6%	?	-4%
Cc1ccc(NC(=O)Cn2cc3c(n2)CCCC3)c(C)c1	·	·	18%	·
CCOC(=O)C1CCCN(c2c(NCCc3ccc(C)cc3)c(=O)c2=O)C1 (configuration not stated)	-8%	7%	-2%	-1%
CC(C)NS(=O)(=O)c1ccc(OCC(=O)N2CCN(c3ccccc3F)CC2)cc1	·	·	28%	·
O=C1NC(=O)C(=Cc2ccccc2[N+](=O)[O-])C(=O)N1	·	-5%	·	-5%
COc1ccc(OC)c(CCNC(=O)c2ccc3c(c2)c(C)c(C)n3Cc2ccccc2)c1	·	·	2%	·
Cc1cc(NCc2ccncc2)ccc1Br	-15%	-8%	-2%	25µM*
Cc1cc(C)c2c(=O)n(CC(=O)NCCCN3CCOCC3)sc2n1	14µM*	?	45µM*	18%
O=C1c2ccccc2C(Nc2ccccc2F)N1c1cccnc1 (configuration not stated)	-28%	-5%	-9%	5%
O=[N+]([O-])c1ccc(/C=N/n2cnc3ccccc32)s1	-17%	10µM*	-12%	7%
c1coc(C2Nc3ccccc3-c3nc4ccccc4n32)c1 (configuration not stated)	35µM*	7%	-11%	56%
COC(=O)C1=C(c2ccc3ccccc3c2)C[C@@H]2CC[C@H]1N2C	-1%	-1%	-5%	4%
COc1ccc(CCNC(=O)CSc2n[nH]c(N)n2)cc1	-23%	-3%	100µM*	2%
COc1ccc(C(=O)N(Cc2ccc(N(C)C)cc2)Cc2ccco2)cc1Cl	·	·	14%	·
CC1=NN(c2ccccc2)C(=O)/C1=C/c1cccc(C)c1	-18%	-5%	1%	-24%
Cc1ccc(Sc2c(C)nn(C(=O)c3ccc(Cl)cc3)c2C)cc1	·	·	8%	·
CC/C(=N\Nc1ccc([N+](=O)[O-])cc1[N+](=O)[O-])c1ccc(O)cc1	-59%	-16%	-4%	-23%
CCC(C)Nc1c([N+](=O)[O-])cc(C)cc1[N+](=O)[O-] (configuration not stated)	-23%	-5%	-1%	16µM*
CN(C)c1ccc(C(c2ccc(N(C)C)cc2)c2ccc([N+](=O)[O-])cc2)cc1	-25%	54%	-12%	8.9µM*
COc1cc(OC)c2ccc(=O)oc2c1C(CCN1CCN(c2ccccc2)CC1)c1ccc(N(C)C)cc1 (configuration not stated)	75%	3%	-3%	25µM*
CCc1ccc(S(=O)(=O)NCCc2csc(-c3ccccc3)n2)s1	-27%	4%	1%	12%
O=C1C=CC(=O)N1CCCCCCN1C(=O)C=CC1=O	-20%	8.9µM*	?	-1%
CCC(C)[C@@H](NC(=O)OC(C)(C)C)c1nnc(S(=O)(=O)Cc2cccc(C)c2)o1 (some centres not stated)	14µM*	-21%	18µM*	5%
CCOc1ccc(-c2c(C(=O)N/N=C/c3cccc(Br)c3)nnn2-c2nonc2N)cc1	16µM*	-9%	1%	41%
SMILES	AmpC inh no detg	RE007 growth inh	AmpC detergent	AMA1-RON2 inh
Cc1cc(C)cc(NC(=O)COC(=O)c2n[nH]c3ccccc23)c1	16µM*	-2%	-4%	18%
CC(=O)Nc1nnc(SCc2cc(=O)c3cc(C)ccc3[nH]2)s1	·	·	-3%	·
COc1cc(O)c(C(CCN2CCCC2)c2ccc3c(c2)OCO3)c(OC)c1 (configuration not stated)	9%	-13%	-6%	-26%
Cc1ccc(S(=O)(=O)N(C)c2ccc(OCC(=O)Nc3nc(-c4ccccc4)cs3)cc2)cc1	2µM*	1%	-9%	9%
Cc1cc(C)cc(OCCn2c(C3CC(=O)N(c4ccccc4Cl)C3)nc3ccccc32)c1 (configuration not stated)	96%	·	11%	·
O=C(COC(=O)/C=C/c1cccc(C(F)(F)F)c1)NCc1ccc(F)cc1	-31%	-8%	1%	-8%

Assay outcomes from PubChem.
